The source of these data is publication PMC7862700, “An all-to-all approach to the identification of sequence-specific readers for epigenetic DNA modifications on cytosine”.

What all share (assay): DAPPL (digital affinity profiling via proximity ligation, sequencing); 10 mM Tris-HCl pH 7.5, 50 mM NaCl, 1 mM DTT, 4% glycerol, room temperature, 30 min; GST-TFs on glutathione beads, 16-mer random dsDNA library, 0.1% formaldehyde crosslink after washing; high values mean tight binding
The target of one test is T1, FLI1 (Homo sapiens, UniProt Q01543 1-452).
T1 sequence: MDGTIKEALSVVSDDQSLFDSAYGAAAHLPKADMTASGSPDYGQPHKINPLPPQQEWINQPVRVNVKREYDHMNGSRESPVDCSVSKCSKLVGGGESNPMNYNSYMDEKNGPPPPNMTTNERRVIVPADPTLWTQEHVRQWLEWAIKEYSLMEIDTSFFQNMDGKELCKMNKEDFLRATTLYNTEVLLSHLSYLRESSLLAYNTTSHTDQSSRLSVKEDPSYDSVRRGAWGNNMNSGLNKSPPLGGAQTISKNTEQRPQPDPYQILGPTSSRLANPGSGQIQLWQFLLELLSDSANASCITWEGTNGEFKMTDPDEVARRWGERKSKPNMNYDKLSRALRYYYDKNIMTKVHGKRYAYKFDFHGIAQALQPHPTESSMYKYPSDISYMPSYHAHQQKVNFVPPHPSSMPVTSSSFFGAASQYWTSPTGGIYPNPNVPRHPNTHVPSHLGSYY
The following applies: protein: recombinant; tags: N-terminal GST; dsDNA, one strand shown. The procedure, abridged:
(§1)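 Pools were built from human transcription factors expressed in yeast as GST fusions, captured on glutathione beads and DNA-barcoded, along with a tag-only sample. Incubation with 200 nmole of a 16-mer random double-stranded DNA library lasted 30 min at room temperature in Tris/NaCl/DTT/glycerol buffer, and was followed by washing, 0.1% formaldehyde crosslinking, proximity ligation, PCR amplification and Illumina NextSeq500 sequencing. Binding signal is the quotient of each hexamer's read frequency for a factor and its frequency for the tag-only sample.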

The target in the next test is T2, ELK1 (Homo sapiens, UniProt P19419 1-428).
T2 sequence: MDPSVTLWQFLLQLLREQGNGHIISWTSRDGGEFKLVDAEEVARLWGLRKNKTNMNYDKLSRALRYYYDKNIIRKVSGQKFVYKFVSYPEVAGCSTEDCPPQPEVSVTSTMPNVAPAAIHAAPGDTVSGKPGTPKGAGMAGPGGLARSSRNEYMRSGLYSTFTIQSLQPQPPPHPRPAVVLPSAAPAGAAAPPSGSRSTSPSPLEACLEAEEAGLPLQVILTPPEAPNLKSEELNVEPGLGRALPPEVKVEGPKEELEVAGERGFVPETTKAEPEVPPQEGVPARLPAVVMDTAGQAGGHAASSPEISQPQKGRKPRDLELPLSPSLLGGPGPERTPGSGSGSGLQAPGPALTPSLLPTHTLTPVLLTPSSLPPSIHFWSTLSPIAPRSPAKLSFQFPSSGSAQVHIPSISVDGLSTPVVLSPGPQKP
The following applies: protein: recombinant; tags: N-terminal GST; dsDNA, one strand shown. The procedure, abridged:
as §1

Another test has as its target T3, GABPA (Homo sapiens, UniProt Q06546 1-454).
T3 sequence: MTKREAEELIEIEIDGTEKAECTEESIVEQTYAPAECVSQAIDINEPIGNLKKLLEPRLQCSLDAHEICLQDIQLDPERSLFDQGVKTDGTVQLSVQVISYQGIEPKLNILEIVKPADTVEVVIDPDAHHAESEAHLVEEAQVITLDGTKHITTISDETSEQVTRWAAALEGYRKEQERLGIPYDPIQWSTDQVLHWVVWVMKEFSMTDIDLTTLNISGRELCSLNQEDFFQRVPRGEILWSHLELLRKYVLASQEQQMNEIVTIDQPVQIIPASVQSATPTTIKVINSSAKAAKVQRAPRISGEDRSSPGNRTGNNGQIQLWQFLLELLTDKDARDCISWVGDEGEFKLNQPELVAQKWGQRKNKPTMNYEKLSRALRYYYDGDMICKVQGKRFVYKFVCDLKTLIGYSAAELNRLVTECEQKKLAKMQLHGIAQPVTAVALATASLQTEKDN
The following applies: protein: recombinant; tags: N-terminal GST; dsDNA, one strand shown. The gist of the method: as §1

Another test concerns the target T4, ERG (Homo sapiens, UniProt P11308 1-479).
T4 sequence: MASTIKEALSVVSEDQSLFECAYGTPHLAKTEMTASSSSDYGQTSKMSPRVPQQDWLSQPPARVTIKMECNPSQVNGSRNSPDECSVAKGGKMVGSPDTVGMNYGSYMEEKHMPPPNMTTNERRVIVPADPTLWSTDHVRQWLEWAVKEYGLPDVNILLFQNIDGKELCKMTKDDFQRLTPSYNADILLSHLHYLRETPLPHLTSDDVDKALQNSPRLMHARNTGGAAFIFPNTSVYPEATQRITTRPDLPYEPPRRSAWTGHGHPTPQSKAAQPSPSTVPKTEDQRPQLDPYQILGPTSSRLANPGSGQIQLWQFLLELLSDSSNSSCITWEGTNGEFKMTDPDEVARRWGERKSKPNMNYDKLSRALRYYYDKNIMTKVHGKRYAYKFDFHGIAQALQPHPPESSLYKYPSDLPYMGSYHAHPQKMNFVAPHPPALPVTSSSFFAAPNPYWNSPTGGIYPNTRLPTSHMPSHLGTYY
The following applies: protein: recombinant; tags: N-terminal GST; dsDNA, one strand shown. The gist of the method:
as §1

For the next test, the target named is ELF1 (Homo sapiens, UniProt P32519 1-619). The following applies: protein: recombinant; tags: N-terminal GST; dsDNA, one strand shown. The procedure, abridged:
as §1

The target in the next test is T5, EHF (Homo sapiens, UniProt Q9NZC4 1-300).
T5 sequence: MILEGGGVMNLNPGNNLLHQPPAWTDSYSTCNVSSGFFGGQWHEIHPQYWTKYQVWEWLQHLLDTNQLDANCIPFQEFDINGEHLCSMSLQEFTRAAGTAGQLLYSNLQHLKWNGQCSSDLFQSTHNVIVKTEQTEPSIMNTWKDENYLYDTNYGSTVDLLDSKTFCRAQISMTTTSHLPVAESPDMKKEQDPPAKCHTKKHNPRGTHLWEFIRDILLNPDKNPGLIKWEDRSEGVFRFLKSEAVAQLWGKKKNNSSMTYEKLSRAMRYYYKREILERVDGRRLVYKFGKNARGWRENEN
The following applies: protein: recombinant; tags: N-terminal GST; dsDNA, one strand shown. The procedure, abridged:
as §1

The next test deals with SPI1 (Homo sapiens, UniProt P17947 1-270). The following applies: protein: recombinant; tags: N-terminal GST; dsDNA, one strand shown. The gist of the method:
as §1

The target of another test is SPIB (Homo sapiens, UniProt Q01892 1-262). The following applies: protein: recombinant; tags: N-terminal GST; dsDNA, one strand shown. The gist of the method: as §1
A further test addresses T6, ELK3 (Homo sapiens, UniProt P41970 1-407).
T6 sequence: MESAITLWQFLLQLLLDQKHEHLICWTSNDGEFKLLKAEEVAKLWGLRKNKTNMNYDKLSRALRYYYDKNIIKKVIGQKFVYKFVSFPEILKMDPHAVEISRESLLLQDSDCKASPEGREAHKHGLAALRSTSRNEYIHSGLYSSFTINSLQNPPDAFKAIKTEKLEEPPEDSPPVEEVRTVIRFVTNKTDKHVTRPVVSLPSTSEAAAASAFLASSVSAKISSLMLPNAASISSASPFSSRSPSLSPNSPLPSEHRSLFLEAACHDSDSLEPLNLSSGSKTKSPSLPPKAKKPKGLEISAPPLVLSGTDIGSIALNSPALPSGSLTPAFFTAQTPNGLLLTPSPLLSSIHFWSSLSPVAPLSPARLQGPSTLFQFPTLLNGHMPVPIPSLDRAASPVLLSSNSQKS
The following applies: protein: recombinant; tags: N-terminal GST; dsDNA, one strand shown. The procedure, abridged:
as §1

A further test addresses T7, FEV (Homo sapiens, UniProt Q99581 1-238).
T7 sequence: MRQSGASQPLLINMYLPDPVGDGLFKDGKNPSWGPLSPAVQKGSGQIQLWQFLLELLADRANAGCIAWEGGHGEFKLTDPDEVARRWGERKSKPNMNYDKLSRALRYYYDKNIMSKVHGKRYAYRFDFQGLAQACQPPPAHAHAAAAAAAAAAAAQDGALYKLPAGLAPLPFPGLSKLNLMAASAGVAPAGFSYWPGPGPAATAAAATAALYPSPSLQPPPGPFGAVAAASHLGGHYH
The following applies: protein: recombinant; tags: N-terminal GST; dsDNA, one strand shown. The gist of the method: as §1

The target in a further test is ETV5 (Homo sapiens, UniProt P41161 1-510). The following applies: protein: recombinant; tags: N-terminal GST; dsDNA, one strand shown. The gist of the method: as §1
A further test concerns the target HSF1 (Homo sapiens, UniProt Q00613 1-529). The following applies: protein: recombinant; tags: N-terminal GST; chain copies: 3; dsDNA, one strand shown. The gist of the method: as §1
The next test deals with T8, SPIC (Homo sapiens, UniProt Q8N5J4 1-248).
T8 sequence: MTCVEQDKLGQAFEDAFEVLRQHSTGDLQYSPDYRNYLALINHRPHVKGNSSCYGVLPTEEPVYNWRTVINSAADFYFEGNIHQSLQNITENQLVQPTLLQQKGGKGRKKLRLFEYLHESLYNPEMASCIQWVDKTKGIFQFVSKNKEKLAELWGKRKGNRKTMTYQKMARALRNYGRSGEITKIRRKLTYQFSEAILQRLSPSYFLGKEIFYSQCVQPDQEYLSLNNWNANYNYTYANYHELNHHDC
The following applies: protein: recombinant; tags: N-terminal GST; dsDNA, one strand shown. The gist of the method:
as §1

A further test addresses ELF4 (Homo sapiens, UniProt Q99607 1-663). The following applies: protein: recombinant; tags: N-terminal GST; dsDNA, one strand shown. The procedure, abridged: as §1
Another test addresses T9, ELK4 (Homo sapiens, UniProt P28324-2 1-405).
T9 sequence: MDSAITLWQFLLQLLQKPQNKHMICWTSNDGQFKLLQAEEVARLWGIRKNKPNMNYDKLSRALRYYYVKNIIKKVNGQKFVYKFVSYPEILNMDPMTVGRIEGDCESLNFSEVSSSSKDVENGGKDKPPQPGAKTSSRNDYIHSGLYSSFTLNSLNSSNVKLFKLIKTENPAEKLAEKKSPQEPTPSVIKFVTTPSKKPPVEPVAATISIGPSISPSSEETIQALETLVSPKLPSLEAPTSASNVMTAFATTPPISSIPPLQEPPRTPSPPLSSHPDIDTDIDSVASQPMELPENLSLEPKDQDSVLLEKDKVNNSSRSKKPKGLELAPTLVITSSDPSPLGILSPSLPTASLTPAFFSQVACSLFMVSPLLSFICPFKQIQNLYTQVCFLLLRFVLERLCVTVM
The following applies: protein: recombinant; tags: N-terminal GST; dsDNA, one strand shown. The procedure, abridged:
as §1

In the next test the target is T10, ETV2 (Homo sapiens, UniProt O00321 1-342).
T10 sequence: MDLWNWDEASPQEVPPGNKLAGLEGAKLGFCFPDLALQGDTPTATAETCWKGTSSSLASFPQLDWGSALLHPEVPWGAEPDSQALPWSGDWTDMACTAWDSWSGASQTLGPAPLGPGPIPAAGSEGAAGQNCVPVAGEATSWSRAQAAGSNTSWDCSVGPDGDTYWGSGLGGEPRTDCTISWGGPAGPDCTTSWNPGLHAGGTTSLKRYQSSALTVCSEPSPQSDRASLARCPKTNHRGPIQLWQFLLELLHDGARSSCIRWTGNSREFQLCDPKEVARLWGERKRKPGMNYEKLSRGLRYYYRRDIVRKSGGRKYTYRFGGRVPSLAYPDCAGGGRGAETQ
The following applies: protein: recombinant; tags: N-terminal GST; dsDNA, one strand shown. The gist of the method: as §1

Another test deals with T11, ELF3 (Homo sapiens, UniProt P78545 1-371).
T11 sequence: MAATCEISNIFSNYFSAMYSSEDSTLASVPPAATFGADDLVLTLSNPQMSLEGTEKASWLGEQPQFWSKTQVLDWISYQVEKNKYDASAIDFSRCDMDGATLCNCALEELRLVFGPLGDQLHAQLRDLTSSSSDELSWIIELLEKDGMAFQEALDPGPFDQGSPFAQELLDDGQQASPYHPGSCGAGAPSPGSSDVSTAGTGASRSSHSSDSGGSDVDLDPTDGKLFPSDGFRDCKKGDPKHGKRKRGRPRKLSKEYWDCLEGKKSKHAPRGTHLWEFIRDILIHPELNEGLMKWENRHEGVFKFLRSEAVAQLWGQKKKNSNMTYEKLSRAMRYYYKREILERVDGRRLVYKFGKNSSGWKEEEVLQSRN
The following applies: protein: recombinant; tags: N-terminal GST; dsDNA, one strand shown. The gist of the method: as §1

A further test addresses CRX (Homo sapiens, UniProt O43186 1-299). The following applies: protein: recombinant; tags: N-terminal GST; dsDNA, one strand shown. The gist of the method:
as §1

In another test the target is ETV1 (Homo sapiens, UniProt P50549 1-477). The following applies: protein: recombinant; tags: N-terminal GST; dsDNA, one strand shown. The gist of the method:
as §1

Sequence of ETV1 (P50549 whole entry): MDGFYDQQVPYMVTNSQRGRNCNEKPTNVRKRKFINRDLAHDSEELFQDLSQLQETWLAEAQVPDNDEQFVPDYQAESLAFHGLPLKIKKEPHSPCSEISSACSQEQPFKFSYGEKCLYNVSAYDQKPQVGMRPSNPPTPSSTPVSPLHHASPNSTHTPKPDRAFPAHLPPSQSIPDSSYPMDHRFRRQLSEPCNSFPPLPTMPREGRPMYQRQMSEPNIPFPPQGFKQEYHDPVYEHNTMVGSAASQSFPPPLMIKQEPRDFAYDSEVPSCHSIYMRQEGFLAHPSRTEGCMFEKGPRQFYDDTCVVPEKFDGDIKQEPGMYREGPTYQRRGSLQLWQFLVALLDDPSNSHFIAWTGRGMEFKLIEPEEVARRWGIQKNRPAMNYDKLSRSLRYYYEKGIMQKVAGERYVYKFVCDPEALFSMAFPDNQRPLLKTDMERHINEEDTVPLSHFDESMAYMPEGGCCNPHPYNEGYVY
Sequence of ELF4 (Q99607 whole entry): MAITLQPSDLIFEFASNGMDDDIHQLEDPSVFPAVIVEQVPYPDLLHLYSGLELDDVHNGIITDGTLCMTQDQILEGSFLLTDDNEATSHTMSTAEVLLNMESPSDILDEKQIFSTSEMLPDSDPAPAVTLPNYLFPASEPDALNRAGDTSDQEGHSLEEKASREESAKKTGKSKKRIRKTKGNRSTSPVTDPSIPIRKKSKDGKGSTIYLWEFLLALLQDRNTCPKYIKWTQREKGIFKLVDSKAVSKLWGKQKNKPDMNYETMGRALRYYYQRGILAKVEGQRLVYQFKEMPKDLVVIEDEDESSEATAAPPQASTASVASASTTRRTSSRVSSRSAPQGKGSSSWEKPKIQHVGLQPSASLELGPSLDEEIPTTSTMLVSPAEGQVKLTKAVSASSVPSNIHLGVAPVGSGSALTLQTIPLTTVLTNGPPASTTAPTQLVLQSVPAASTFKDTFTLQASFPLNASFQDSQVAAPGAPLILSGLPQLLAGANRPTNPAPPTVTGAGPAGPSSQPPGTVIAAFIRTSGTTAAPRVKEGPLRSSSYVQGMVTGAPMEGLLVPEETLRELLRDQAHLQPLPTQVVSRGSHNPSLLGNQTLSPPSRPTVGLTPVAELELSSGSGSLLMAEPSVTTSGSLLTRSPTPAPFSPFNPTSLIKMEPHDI
Sequence of HSF1 (Q00613 whole entry): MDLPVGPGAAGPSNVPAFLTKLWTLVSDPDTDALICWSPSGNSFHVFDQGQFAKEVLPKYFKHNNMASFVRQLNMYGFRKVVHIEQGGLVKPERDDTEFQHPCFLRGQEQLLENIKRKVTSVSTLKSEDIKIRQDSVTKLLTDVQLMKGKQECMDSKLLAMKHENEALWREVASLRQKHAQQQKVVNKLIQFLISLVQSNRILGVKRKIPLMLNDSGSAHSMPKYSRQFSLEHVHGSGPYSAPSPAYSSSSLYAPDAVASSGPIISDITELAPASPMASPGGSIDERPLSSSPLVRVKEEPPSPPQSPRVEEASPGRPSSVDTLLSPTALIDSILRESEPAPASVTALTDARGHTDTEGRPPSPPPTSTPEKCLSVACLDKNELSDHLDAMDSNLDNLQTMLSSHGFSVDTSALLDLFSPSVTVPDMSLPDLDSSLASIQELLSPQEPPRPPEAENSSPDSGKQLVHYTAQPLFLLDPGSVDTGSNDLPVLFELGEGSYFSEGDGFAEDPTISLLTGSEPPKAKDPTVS
Sequence of CRX (O43186 whole entry): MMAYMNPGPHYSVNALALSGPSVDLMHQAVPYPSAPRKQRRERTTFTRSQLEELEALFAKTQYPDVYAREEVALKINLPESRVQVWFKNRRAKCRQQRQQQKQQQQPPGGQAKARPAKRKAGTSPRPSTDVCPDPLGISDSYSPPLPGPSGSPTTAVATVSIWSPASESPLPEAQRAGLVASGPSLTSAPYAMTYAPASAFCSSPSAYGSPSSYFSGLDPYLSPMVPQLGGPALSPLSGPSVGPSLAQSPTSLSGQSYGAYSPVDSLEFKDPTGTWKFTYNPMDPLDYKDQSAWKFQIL
Sequence of ELF1 (P32519 whole entry): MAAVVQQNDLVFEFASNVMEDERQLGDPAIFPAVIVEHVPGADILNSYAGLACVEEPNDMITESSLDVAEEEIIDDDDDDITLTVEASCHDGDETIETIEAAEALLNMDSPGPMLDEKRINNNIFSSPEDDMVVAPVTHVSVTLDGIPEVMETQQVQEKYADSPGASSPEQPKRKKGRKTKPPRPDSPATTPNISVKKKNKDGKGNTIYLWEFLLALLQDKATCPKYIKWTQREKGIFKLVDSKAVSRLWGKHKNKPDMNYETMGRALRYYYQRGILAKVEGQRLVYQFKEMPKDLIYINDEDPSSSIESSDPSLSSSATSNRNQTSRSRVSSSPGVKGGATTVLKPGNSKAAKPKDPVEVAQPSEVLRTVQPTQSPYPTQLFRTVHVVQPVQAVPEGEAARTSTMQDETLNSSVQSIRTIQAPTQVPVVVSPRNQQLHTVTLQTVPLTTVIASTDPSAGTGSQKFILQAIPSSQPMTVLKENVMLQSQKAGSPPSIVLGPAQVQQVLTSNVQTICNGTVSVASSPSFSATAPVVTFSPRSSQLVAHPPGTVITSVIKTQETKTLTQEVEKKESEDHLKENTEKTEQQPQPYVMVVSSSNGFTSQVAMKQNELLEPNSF
Sequence of ETV5 (P41161 whole entry): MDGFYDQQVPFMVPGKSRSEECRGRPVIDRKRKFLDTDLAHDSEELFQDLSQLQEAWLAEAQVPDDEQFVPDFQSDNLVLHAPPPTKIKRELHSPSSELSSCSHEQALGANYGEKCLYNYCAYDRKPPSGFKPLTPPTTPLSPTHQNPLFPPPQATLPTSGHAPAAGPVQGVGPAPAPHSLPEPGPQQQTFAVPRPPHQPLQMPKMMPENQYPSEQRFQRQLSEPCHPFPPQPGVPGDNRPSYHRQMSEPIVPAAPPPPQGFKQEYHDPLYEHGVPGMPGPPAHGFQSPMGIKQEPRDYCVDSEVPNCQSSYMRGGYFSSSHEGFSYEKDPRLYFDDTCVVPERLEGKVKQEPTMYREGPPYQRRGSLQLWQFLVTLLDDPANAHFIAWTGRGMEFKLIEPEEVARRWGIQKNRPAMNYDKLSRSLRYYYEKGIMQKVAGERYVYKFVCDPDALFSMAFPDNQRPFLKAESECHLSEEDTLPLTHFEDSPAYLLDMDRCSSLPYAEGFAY
Sequence of SPIB (Q01892 whole entry): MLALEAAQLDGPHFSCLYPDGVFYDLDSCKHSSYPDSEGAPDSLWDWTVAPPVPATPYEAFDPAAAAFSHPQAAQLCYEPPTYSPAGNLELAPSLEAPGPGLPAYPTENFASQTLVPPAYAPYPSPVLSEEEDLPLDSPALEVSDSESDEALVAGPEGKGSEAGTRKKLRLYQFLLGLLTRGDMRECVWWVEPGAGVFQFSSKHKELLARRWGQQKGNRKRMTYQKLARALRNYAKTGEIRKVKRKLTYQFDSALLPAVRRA

ATGGGT: the binding signal was 1.39 fold enrichment (6-mer frequency, TF over GST control) with FLI1; 1.37 fold enrichment (6-mer frequency, TF over GST control) with ELK1; 1.28 fold enrichment (6-mer frequency, TF over GST control) with GABPA; 1.43 fold enrichment (6-mer frequency, TF over GST control) with ERG; 1.3 fold enrichment (6-mer frequency, TF over GST control) with ELF1; 1.46 fold enrichment (6-mer frequency, TF over GST control) with EHF. Also, the binding signal in the test with SPI1 was 1.21 fold enrichment (6-mer frequency, TF over GST control); with SPIB, 1.29 fold enrichment (6-mer frequency, TF over GST control); in the test with ELK3 it was 1.44 fold enrichment (6-mer frequency, TF over GST control); with FEV, 1.28 fold enrichment (6-mer frequency, TF over GST control); with ETV5, 1.5 fold enrichment (6-mer frequency, TF over GST control); in the test with HSF1, 1.08 fold enrichment (6-mer frequency, TF over GST control). Besides, the binding signal in the test with SPIC was 1.36 fold enrichment (6-mer frequency, TF over GST control); in the test with ELF4, 1.35 fold enrichment (6-mer frequency, TF over GST control); in the test with ELK4, 1.33 fold enrichment (6-mer frequency, TF over GST control); in the test with ETV2, 1.36 fold enrichment (6-mer frequency, TF over GST control); with ELF3, 1.31 fold enrichment (6-mer frequency, TF over GST control); in the test with CRX, 1.11 fold enrichment (6-mer frequency, TF over GST control). The binding signal with ETV1 is 1.21 fold enrichment (6-mer frequency, TF over GST control).
